Measurements published in PubChem BioAssay (NCATS).
Records with an inconclusive call do not appear. A number with no mark means an inactive call. Activity calls are given as the source filed them. Calls come from the whole dose curve; as a rule, active = well fitted cell-killing curve with a large enough effect; inconclusive = small, poorly fitted or top-dose-only effect, or effect the other way; inactive = flat fitted curve, though single readings scatter.

System: Es-2
Experiment: Primary qHTS to identify gynecologic anti-cancer compounds using libraries of approved drugs and bioactive compounds (AID 1345084); note: nearly all actives have a fitted effect of over 55% in size
Settings: Gynecologic cancer cell panel viability, ATPlite luminescence, 48 h; series mostly up to 57.5 µM; activity change, negative = cytotoxicity: at the top concentration
Outline: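 Cells, 1,000 per well, plated 16 h, then exposed 48 h at 37 C to compounds. Viability by ATPlite luminescence after 15 min at room temperature.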
% is set by controls: 0 for no effect and ±100 for the full control effect; potency is the fitted concentration of half-maximal effect.

Q: How did the “activity change, negative = cytotoxicity” value turn out when C[C@@H]1C[C@H](C)CN(CCC(=O)Nc2ccc(Br)cc2)C1 was run?
A: The value was 0.323%.

Q: Which “activity change, negative = cytotoxicity” value does the source give for O=[N+]([O-])c1cn2c(n1)OC[C@@H](OCc1ccc(-c3ccc(OC(F)(F)F)cc3)nc1)C2 here?
A: Its value is 7.02%.

Q: With C=C1CCC2[C@](C)(CCC[C@@]2(C)C=O)[C@H]1CC/C(C)=C/CO (stereo not given in full) as the compound, how does the “activity change, negative = cytotoxicity” value read?
A: Its value is -1.73%.

Q: For COc1ccc(CCc2nc3cc(-c4c(C)noc4C)ccc3n2CC(C)N2CCOCC2)cc1Cl (stereo not given), which “activity change, negative = cytotoxicity” value is on record?
A: Its value is -12.8%.

Q: For O=C(NCC(=O)N1CCCC1)Nc1ccc2cnccc2c1, which “activity change, negative = cytotoxicity” value is on record?
A: Its value is 9.82%.

Q: With C=C(C)C(=O)O[C@H]1[C@H]2C(=C)C(=O)O[C@@H]2/C=C(\CO)CC/C=C(/C=O)[C@@H]1O as the compound, how does the “activity change, negative = cytotoxicity” value read?
A: Its value is 5% [at 38.5 µM].

Q: With COc1c(C)cc(NC(=O)c2nn(Cc3ccc(F)cc3)c3c2CN(C(=O)c2ccc[nH]2)C[C@]3(C)C(N)=O)cc1C as the compound, how does the activity change, negative = cytotoxicity read?
A: The activity change, negative = cytotoxicity was 4.64% [at 11.6 µM].

Q: Which Potency does the source give for Cc1[nH]c2ccccc2c1CCNCc1ccc(/C=C/C(=O)NO)cc1 here?
A: Its Potency is 355 nM (active).

Q: Which “activity change, negative = cytotoxicity” value does the source give for O=C(NC1CCC1)c1ccc(C#Cc2cccc(F)c2)nc1 here?
A: The value was 7.8%.

Q: For COc1ccc(NC(=O)C2C[C@H](C)CC[C@H]2C(C)C)cc1 (stereo not given in full), which “activity change, negative = cytotoxicity” value is on record?
A: The value was -1.53%.

Q: Which “activity change, negative = cytotoxicity” value does the source give for COc1cc(OC)c2c(=O)[nH]c(-c3cc(C)c(OCCO)c(C)c3)nc2c1 here?
A: The value was -11.5%.

Q: For CC1(C=O)CCCC2(C)C1CCC13CC(CO)C(CCC12)C3 (stereo not given), which “activity change, negative = cytotoxicity” value is on record?
A: The value was -1.13%.

Q: COc1c2c(nc3occc13)C(CC=C(C)C)(OC)C(O)CC2 (stereo not given) was tested. Which “activity change, negative = cytotoxicity” value did it give?
A: Its value is 8.9% [at 38.5 µM].

Q: How did the “activity change, negative = cytotoxicity” value turn out when Cn1ncnc1[C@@H]1c2n[nH]c(=O)c3cc(F)cc(c23)N[C@H]1c1ccc(F)cc1 was run?
A: Its value is 9.81%.

Q: How did the “activity change, negative = cytotoxicity” value turn out when O=C(O)c1cccc(-c2ccc(-c3cn(C(=O)N4CCCCC4Cc4ccccc4)nn3)cc2)c1 (stereo not given) was run?
A: The value was 1.05%.

Q: Which “activity change, negative = cytotoxicity” value does the source give for Cc1cccc(-c2[nH]ncc2-c2ccc(F)c(-c3cnn(CCO)c3)c2)n1 here?
A: Its value is 0.654%.

Q: CC1(C)CCC2(C(=O)OC3OC(COC4OC(CO)C(O)C(O)C4O)C(O)C(O)C3O)CCC3(C)C(=CCC4C5(C)CCC(OC6OCC(O)C(O)C6O)C(C)(C)C5CCC43C)C2C1O (stereo not given) was tested. Which activity change, negative = cytotoxicity did it give?
A: The activity change, negative = cytotoxicity was 5.34% [at 11.6 µM].

Q: With CC(=O)O[C@@H]1[C@@H](O)[C@H](O[C@@H]2[C@@H](O)[C@@H](O)[C@H](O[C@H]3[C@H](O[C@H]4[C@H](O[C@H]5CC[C@@]6(C)C(CC[C@]7(C)C6CC=C6[C@@H]8CC(C)(C)CC[C@]8(C(=O)O)CC[C@]67C)[C@]5(C)CO)O[C@H](CO)[C@@H](O)[C@@H]4O)OC[C@@H](O)[C@@H]3O)O[C@H]2C)OC[C@H]1O (stereo not given in full) as the compound, how does the activity change, negative = cytotoxicity read?
A: Its activity change, negative = cytotoxicity is -1.31% [at 11.6 µM].

Q: For CN(C)CC#CCCC(=O)C(O)(c1ccccc1)C1CCC1 (stereo not given), which “activity change, negative = cytotoxicity” value is on record?
A: The value was -0.557%.

Q: Cc1cn2c(n1)Cc1ccc(Cl)cc1C(c1ccc(N)cc1)=N2 was tested. Which “activity change, negative = cytotoxicity” value did it give?
A: The value was 5.12%.

Q: Which “activity change, negative = cytotoxicity” value does the source give for CC1(CO)CC(O)[C@]2(C(=O)O)CCC34CC3(C=CC3[C@]5(C)C(CC[C@]34C)C(C)(CO)[C@@H](O)[C@H](O)[C@@H]5O)C2C1 (stereo not given in full) here?
A: The value was -2% [at 25.3 µM].

Q: CC(=O)O[C@H]1C[C@@](O)(C(C)C)[C@@H]2[C@@H](OC(=O)c3ccc(O)cc3)CC(C)=CC[C@@]12C was tested. Which “activity change, negative = cytotoxicity” value did it give?
A: The value was 1.53% [at 25.3 µM].

Q: With Cc1ccc(C(C)C)c(O[C@@H]2O[C@H](CO)[C@@H](O)[C@H](O)[C@H]2O)c1 as the compound, how does the “activity change, negative = cytotoxicity” value read?
A: The value was 0.0607% [at 38.5 µM].

Q: For O=C1Nc2ccccc2-c2nc3ccccc3c(=O)n2-c2c(O)cccc21, which “activity change, negative = cytotoxicity” value is on record?
A: The value was 6.28% [at 38.5 µM].

Q: For COc1ccc(CN2CCN(CCCSc3cc(C(C)(C)C)c(O)c(C(C)(C)C)c3)CC2)c(OC)c1OC, which activity change, negative = cytotoxicity is on record?
A: The activity change, negative = cytotoxicity was 12.2% [at 11.6 µM].

Q: With CN(C)c1ccnc2sc3c(=O)n(N4CCCCCC4)cnc3c12 as the compound, how does the “activity change, negative = cytotoxicity” value read?
A: Its value is 10.6%.

Q: With Cc1c(C(=O)NCc2cccnc2)nn(-c2ccc(Cl)cc2Cl)c1-c1ccc(Cl)cc1 as the compound, how does the “activity change, negative = cytotoxicity” value read?
A: The value was -2.67%.

Q: CC(C)=CCc1cc2c(cc1O)OC[C@H]1c3ccc(O)cc3O[C@@H]21 was tested. Which “activity change, negative = cytotoxicity” value did it give?
A: Its value is 2.59% [at 38.5 µM].

Q: For Cn1cc(-c2ccc(F)c(C(F)(F)F)c2)nc1C1CCN(c2ncnc3[nH]ncc23)CC1, which “activity change, negative = cytotoxicity” value is on record?
A: Its value is -0.66% [at 25.3 µM].

Q: Which “activity change, negative = cytotoxicity” value does the source give for O=C(O)CCc1nccc2c1[nH]c1ccccc12 here?
A: The value was 1.51%.

Q: How did the “activity change, negative = cytotoxicity” value turn out when NS(=O)(=O)c1ccc(N2CCN(CC[C@@H]3OCCc4ccccc43)CC2)cc1 was run?
A: The value was 9.64%.

Q: Which activity change, negative = cytotoxicity does the source give for CC1(C)CC[C@]23CO[C@@]4(CCC5[C@@]6(C)CC[C@H](O[C@@H]7OC[C@H](O[C@@H]8O[C@H](CO)[C@@H](O)[C@H](O)[C@H]8O[C@@H]8OC[C@@H](O)[C@H](O)[C@H]8O)[C@H](O)[C@H]7O)[C@@](C)(CO)C6CC[C@@]5(C)[C@]4(C)CC2=O)[C@@H]3C1 (stereo not given in full) here?
A: The activity change, negative = cytotoxicity was 9.11% [at 11.6 µM].

Q: Which “activity change, negative = cytotoxicity” value does the source give for Cc1ccc(CNc2ncnc3ccc(-c4ccc(CO)o4)cc23)o1 here?
A: Its value is 1.6%.

Q: C/C(=C/CO)CCC1C(C)CCC2C(C)(C)CCCC12C (stereo not given) was tested. Which “activity change, negative = cytotoxicity” value did it give?
A: Its value is 2.24%.

Q: With C[C@@H]1O[C@@H](O[C@H]2CC[C@@]3(C)C(CC[C@]4(C)C3CC=C3[C@@H]5CC(C)(C)CC[C@]5(C(=O)O[C@@H]5O[C@H](CO)[C@@H](O)[C@H](O)[C@H]5O)CC[C@]34C)[C@]2(C)CO)[C@H](O)[C@H](O[C@@H]2O[C@H](CO)[C@@H](O)[C@H](O)[C@H]2O)[C@H]1O (stereo not given in full) as the compound, how does the activity change, negative = cytotoxicity read?
A: The activity change, negative = cytotoxicity was -0.79% [at 11.6 µM].

Q: C[C@H](Nc1cc2c(-c3ccc4c(c3)OCO4)noc2cn1)c1ccccc1 was tested. Which “activity change, negative = cytotoxicity” value did it give?
A: The value was 1.69%.

Q: O=C(N[C@H](Cc1cscn1)C(=O)N[C@@H](CC1CCCCC1)[C@@H](O)[C@@H](O)C1CC1)c1nc2ccccc2[nH]1 was tested. Which “activity change, negative = cytotoxicity” value did it give?
A: Its value is 14.1%.

Q: For O=C(NCCCc1ccccc1)C1CCC(CNS(=O)(=O)c2cccc3nsnc23)CC1 (stereo not given), which “activity change, negative = cytotoxicity” value is on record?
A: The value was 0.531%.

Q: With CC(C)c1ccc(NC(=O)Cn2cnc3c2c(=O)n(C)c(=O)n3C)cc1 as the compound, how does the “activity change, negative = cytotoxicity” value read?
A: Its value is -2.32%.

Q: Which “activity change, negative = cytotoxicity” value does the source give for C=C1C(=O)OC[C@@H]1C/C=C(\C)CC1CC(C)C(=O)O1 (stereo not given in full) here?
A: The value was -14.7%.
